# Data: ChEMBL document CHEMBL4513149, “CO-ADD screening of MMV (CH) - MMV compounds” (2021)
# Entries with a potency or affinity are not part of this list.
# Experiments:
# [1] = system: Klebsiella pneumoniae; conditions: Concentration 20 uM; ASSAY_TEST Inhibition of Bacterial Growth; detection method Absorption (OD600); MEDIA CAMHB; plate type 384well; NBS; CORNING #3640; time 18 hr
# [2] = system: Candida albicans; conditions: 20 µM
# [3] = system: Cryptococcus neoformans; conditions: Concentration 20 uM; ASSAY_TEST Inhibition of Fungal Growth; detection method Resazurin; Absorption (OD600-OD570); plate type 384well; NBS; CORNING #3640
Structure (SMILES),Inhibition [1] [%],Inhibition [2] [%],Inhibition [3] [%]
CCCCc1ccc(C(=O)Nc2nccc3ccccc23)nc1,7.3,6.07,-8.5
CCCCS(=O)(=O)Nc1ccc2cnn(C)c2c1,10.18,2.57,-4.93
CCCS(=O)(=O)N1CCC(CO)(Cc2ccccc2C(F)(F)F)CC1,9.23,3.76,-2.93
CS(=O)(=O)N1CCC(CCn2nc(Cc3cccc4ccccc34)c3c(N)ncnc32)CC1,2.11,3.38,-7.27
Cl.c1ccc(Oc2ccc(-c3cc(N4CCNCC4)[nH]n3)cc2)cc1,-6.32,2.61,-9.84
CC(=O)O.CC(=O)O.Nc1ncnc2c1ncn2[C@@H]1O[C@H](COS(=O)(=O)NC(=O)c2ccccc2O)[C@@H](O)[C@H]1O,14.67,1.66,-8.69
COc1ccc(C2CC(c3cccs3)=NN2C(=O)c2ccco2)cc1OC (stereo unspecified),20.7,5.76,-8.05
CC(C)C(C(=O)Nc1ccc(S(=O)(=O)N(C)C)cc1)c1ccc(Cl)cc1 (stereo unspecified),-12.7,4.83,-3.24
CC1CCCCN1C(=O)NCCc1coc(-c2ccc(F)cc2)n1 (stereo unspecified),15.76,3.66,-14.62
O=C(CN1CCOCC1)Nc1ccc2ncnc(Nc3ccc(OCc4cccc(F)c4)c(Cl)c3)c2c1,11.31,5.94,-1.06
O=C(C1CCCCC1)N1CC(=O)N2CCc3ccccc3C2C1 (stereo unspecified) [PRAZIQUANTEL],12.46,4.53,-6.4
Cc1cccc(Cn2ccc(NC(=O)c3ccc4c(c3)OCO4)n2)c1,15.15,6.79,3.81
CN1CCN(c2cc(-c3ccc(F)cc3)nc(-c3ccncc3)n2)CC1,4.2,3.25,-11.56
CCOc1ccc2cc(-c3nn(C(C)(C)C)c(N)c3C(N)=O)cnc2c1.Cl,13.27,2.56,-7.03
FC(F)(F)c1cc(NCCc2ccccc2)nc(-c2ccccn2)n1,-3.94,1.73,-6.05
COc1cccn2c(C(=O)N3CCCCC3)c(C(F)(F)F)nc12,7.08,1.9,-6.15
Cl.Cl.Cl.NS(=O)(=O)c1cncc(-c2ccc3nccc(-c4cn[nH]c4)c3n2)c1,-1.63,3.16,-2.89
